In all, about 8,300 sequences were measured (“log2 fold change of degron read counts, EGFP-low vs EGFP+ sorted cells (limma voom), compound-induced degradation”: median about -1.1, highest 2% from about 3.2 on). The list comes from a sample in which the highest values are over-represented; it also holds similar and randomly drawn sequences.
T1: CRBN, Q96SW2
T1 chain: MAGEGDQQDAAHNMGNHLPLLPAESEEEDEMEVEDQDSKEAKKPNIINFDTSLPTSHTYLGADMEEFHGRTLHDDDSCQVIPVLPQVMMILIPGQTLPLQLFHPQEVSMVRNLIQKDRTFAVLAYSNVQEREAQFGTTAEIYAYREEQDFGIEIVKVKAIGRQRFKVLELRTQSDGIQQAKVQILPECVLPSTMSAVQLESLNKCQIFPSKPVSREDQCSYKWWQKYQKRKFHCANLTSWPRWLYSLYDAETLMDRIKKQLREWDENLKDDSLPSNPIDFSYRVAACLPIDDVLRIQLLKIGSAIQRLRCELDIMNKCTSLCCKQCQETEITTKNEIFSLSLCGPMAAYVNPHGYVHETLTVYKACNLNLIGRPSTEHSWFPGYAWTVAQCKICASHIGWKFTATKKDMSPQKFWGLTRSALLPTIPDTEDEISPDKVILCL


Molecular target: T1, CRBN, Q96SW2
Test: log2 fold change of degron read counts, EGFP-low vs EGFP+ sorted cells (limma voom), compound-induced degradation; higher = more compound-induced degradation of the degron-EGFP fusion; degrons are variants of IKZF1/3 zinc finger 2; compound dose not given here
Settings: Jurkat, 18 h
[1] = compound: compound 19 (5-tert-butyl-thalidomide)
[2] = compound: compound 22 (5-morpholino-thalidomide)
[3] = compound: compound 33 (diphenyl IMiD analogue)
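Note: pooled lentiviral library of zinc finger degron-EGFP fusions in mCherry-positive Jurkat cells, FACS-sorted after compound exposure, with degron abundance counted by next-generation sequencing.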

Sequence | log2 fold change of degron read counts [1] | log2 fold change of degron read counts [2] | log2 fold change of degron read counts [3] | log2 fold change of degron read counts (compound: thalidomide)
FVCEICGRPFTQKGNLLRHIKL [46F_47V_49E_50I_52G_53R_54P_55F_67L_, Q9UKT9] | -1.68 | -0.932 | -1.28 | -0.0354
LCCPICGFKCTQKGNLLRHIKL [46L_47C_49P_50I_52G_53F_54K_55C_67L_, Q9UKT9] | 1.84 | 1.91 | 0.929 | 2.55
FYCEICGAKFTQKGNLLRHIKL [46F_47Y_49E_50I_52G_53A_54K_55F_67L_, Q9UKT9] | 3.9 | 3.84 | 1.98 | 1.59
FSCEICGAKFTQKGNLLRHIKL [46F_47S_49E_50I_52G_53A_54K_55F_67L_, Q9UKT9] | 3.23 | 1.96 | -0.76 | 1.76
FKCEICGAKFTQKGNLLRHIKL [46F_47K_49E_50I_52G_53A_54K_55F_67L_, Q9UKT9] | -1.09 | -3.1 | -3.06 | -1.37
FDCEICGAKFTQKGNLLRHIKL [46F_47D_49E_50I_52G_53A_54K_55F_67L_, Q9UKT9] | 2.14 | 0.278 | -2.01 | 1.01
FFCEICGAKFTQKGNLLRHIKL [46F_47F_49E_50I_52G_53A_54K_55F_67L_, Q9UKT9] | 3.78 | 3.65 | 1.37 | 1.7
FQCEICGAKFTQKGNLLRHIKL [46F_47Q_49E_50I_52G_53A_54K_55F_67L_, Q9UKT9] | 0.93 | 2.95 | 0.278 | 3.46
FNCEICGAKFTQKGNLLRHIKL [46F_47N_49E_50I_52G_53A_54K_55F_67L_, Q9UKT9] | 2.53 | 0.377 | -1.68 | 0.453
FHCEICGAKFTQKGNLLRHIKL [46F_47H_49E_50I_52G_53A_54K_55F_67L_, Q9UKT9] | 2.99 | 2.33 | -0.357 | 0.544
FCCEICGAKFTQKGNLLRHIKL [46F_47C_49E_50I_52G_53A_54K_55F_67L_, Q9UKT9] | 3.35 | 2.52 | 0.0496 | 2.53
FLCEICGAKFTQKGNLLRHIKL [46F_47L_49E_50I_52G_53A_54K_55F_67L_, Q9UKT9] | 0.834 | -0.868 | -0.0729 | 2.07
FECEICGAKFTQKGNLLRHIKL [46F_47E_49E_50I_52G_53A_54K_55F_67L_, Q9UKT9] | 0.521 | -1.41 | -0.834 | 2.62
